# An excerpt weighted towards active compounds, which were near 10% of everything screened.
# Lamin A splicing = changes lamin A minigene splicing in HeLa cells; 200,000 tested, 0.01% active; AID 1487; Potency, µM (doses to about 46.1 µM), actives largely listed as inhibitors; HeLa LMNA splicing GFP/RFP minigene ratio, 48 h; active = well fitted inhibition curve with a large enough effect in the signal ratio, with a control signal flat, not every such curve was filed as active; inconclusive = small, poorly fitted or top-dose-only effect, or effect the other way, or a change in a side signal; the % refers to the signal ratio
#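 Read-out is the ratio of GFP to DsRed2 object intensity, acquired by 488 nm laser-scanning cytometry on HeLa lamin A-EGFP minigene reporter cells. Compound incubation 48 hrs at 37 °C in Opti-MEM with 2% FBS; DMSO 0.5% final.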
# ALDH1A1 block = blocks purified human ALDH1A1 activity | Purified ALDH1A1, NADH fluorescence, propionaldehyde substrate | Potency, µM (titrated, usually from 75.3 µM), most hits filed as inhibitors | 220,000 tested, 7.3% active | AID 1030
# PNC assembly inh = blocks assembly of the perinucleolar compartment; 140,000 tested, 3.1% active; AID 2417; PC3M PTB-GFP, PNC prevalence imaging, 16 h; hits give low values; activity change (PNC), negative = inhibition, % at 10 µM;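 active = readout at or below -70, meaning at least 70% loss of cells showing the perinucleolar compartment, a nuclear body marking cancer cells; inconclusive = readout between -30 and a set limit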
#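 PC3M cells stably expressing PTB-GFP, 750–1000 cells/well, treated 16 h at 37 °C with compound (23 nl of library stock), in duplicate. After paraformaldehyde fixation and Hoechst stain, imaged at 20x; PNC prevalence scored by image analysis.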
# IMPase cell inh = cell-permeable inhibitors of inositol monophosphatase (IMPase); CHO-M1 cells, IP1 accumulation, HTRF TR-FRET ratio; inhibition (IP1 accumulation), % at 46.1 µM; 120,000 tested, under 10 active; AID 901; active = well fitted curve in the direction sought with a large enough effect in the signal ratio, not every such curve was filed as active; inconclusive = small, poorly fitted or top-dose-only effect, or a change in a side signal; inactive = no such curve, though single readings can be large or run the other way; the % refers to the signal ratio;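 also: cells stimulated with carbachol in lithium chloride buffer; higher means more IMPase inhibition seen as more IP1 and lower FRET ratio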
# Target sequence (P97697 whole entry, looked up): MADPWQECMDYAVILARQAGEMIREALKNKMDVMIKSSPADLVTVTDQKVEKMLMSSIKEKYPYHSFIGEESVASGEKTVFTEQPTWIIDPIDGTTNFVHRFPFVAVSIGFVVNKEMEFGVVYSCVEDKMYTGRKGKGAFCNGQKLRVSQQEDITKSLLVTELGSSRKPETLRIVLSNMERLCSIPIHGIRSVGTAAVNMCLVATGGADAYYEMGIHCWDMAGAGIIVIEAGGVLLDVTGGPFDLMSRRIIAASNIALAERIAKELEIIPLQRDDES
#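 Seeded CHO-M1 cells were dosed with compound at up to 46 uM, stimulated with carbachol for 30 min, then lysed in IP-One detection reagents. Higher IP1 lowers the TR-FRET signal.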
# HPGD block = inhibitors of human 15-hydroxyprostaglandin dehydrogenase (HPGD); purified HPGD, NADH fluorescence kinetic, PGE2 substrate; Potency, µM, hits mostly inhibitors; 150,000 tested, 4.3% active; AID 894
# Target sequence (P15428 whole entry, looked up): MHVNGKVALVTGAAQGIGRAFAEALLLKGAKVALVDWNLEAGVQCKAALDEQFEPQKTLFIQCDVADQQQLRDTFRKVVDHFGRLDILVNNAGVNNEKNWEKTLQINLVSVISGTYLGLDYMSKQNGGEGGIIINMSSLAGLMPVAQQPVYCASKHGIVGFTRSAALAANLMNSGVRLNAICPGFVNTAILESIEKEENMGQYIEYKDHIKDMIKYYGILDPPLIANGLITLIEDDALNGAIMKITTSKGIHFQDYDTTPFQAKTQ
#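 20 nM HPGD preincubated 15 min at room temperature with compound in 50 mM Tris-HCl pH 8, 0.01% Tween 20. Started with 1 mM NAD+ and 30 uM prostaglandin E2; NADH fluorescence (360/450 nm) read 5 times over 30-s intervals, last minus first.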
# Luc counter = counter-screen: inhibitors of Kinase-Glo firefly luciferase | AID 1379 | 200,000 tested, 0.28% active | Q27757 | Kinase-Glo luciferase, ATP luminescence, 8 min | Potency, µM (titrated, usually from 38.3 µM), actives largely listed as inhibitors; active = well fitted inhibition curve with a large enough effect; inconclusive = small, poorly fitted or top-dose-only effect; also: nearly all actives have a fitted effect of over 60% in size
#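 Inhibition of Kinase-Glo luciferase light generation was assessed at 10 uM ATP in pH 7.2 imidazole buffer, with luminescence measured after eight minutes at ambient temperature.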
# Numbers stand for hits; n = inactive; u = inconclusive; x = no result given; [ ] = dose if it differs, or a comment. Unless noted, calls follow the shape of the dose curve; as a rule, active = well fitted inhibition curve with a large enough effect (not every such curve was filed as active); inconclusive = small, poorly fitted or top-dose-only effect, or another doubt; inactive = no such curve, though single readings can be large or run the other way.
SMILES,Lamin A splicing,ALDH1A1 block,PNC assembly inh,IMPase cell inh,HPGD block,Luc counter
CN(CCc1ccccn1)c1ccc2c(c1)C(=O)c1ccccc1-2,x,n[13.5 µM],x,x,n,n[7.66 µM]
CC(=O)OCC1(C)CN(c2ccccc2)NC1=O (stereo not given),x,10µM,x,x,x,n
Cc1onc(-c2ccccc2)c1C(=O)NCCN1CCOCC1,n,n,n,u,n,n
Cc1noc(C)c1C(=O)Nc1ccc(F)cc1,n,n,x,x,x,n
Cc1cccc(NC(=O)CCc2ccc(C)o2)c1,n,n,-80,n,n,n
Cc1cccc(NC(=O)Cn2c(O)c(N=NC(=O)c3ccccc3O)c3ccccc32)c1,n,13µM,n,x,n,n
Cc1ccc(/C=N/N(Cc2ccccc2)c2ccccc2)o1,u,20µM,x,x,x,n
CCC(C)NC(=O)CSC1=Nc2ccccc2C2=NC(CC(=O)NCc3ccccc3)C(=O)N12 (stereo not given),n,u,-100.0,u,u,n
O=C(O)c1ccc(NC(=O)C2CC=CCC2C(=O)O)cc1 (stereo not given),n,n,n,n,n,n
O=C(c1cnccn1)N1CCC[C@@]2(CCN(C(c3ccccc3)c3ccccc3)C2)C1,x,n,x,x,n,n
CCn1c2ccccc2c2cc(N)ccc21,n,u,n,u,u,n
O=[N+]([O-])c1ccc(COc2cccc(CNc3ccc(F)cc3)c2)cc1,u,14µM,u,u,n,n
COc1ccc(-c2nc3scc(CCNC(=O)c4cc(OC)cc(OC)c4)n3n2)cc1,n,x,x,x,x,x
O=C(CCc1nc2ccccc2s1)c1ccccc1,n,n,n,x,u,n
CCSCCOC(=O)C1=C(C)NC2=C(C(=O)CCC2)C1c1coc2ccccc2c1=O (stereo not given),n,n,u,n,n,n
Cc1c(/C=N\NC(=O)c2ccc([N+](=O)[O-])cc2)cnn1C,n,n,-109,x,n,n
Cc1ccccc1OCCC(=O)Nc1cccc(S(=O)(=O)Nc2ccccc2Cl)c1,u,n,n,x,n,n
O=C(CSc1nnc(-c2ccncc2)n1-c1ccccc1)Nc1ccc(Br)cc1,n,x,x,x,x,x
CC(C)=C[C@H]1[C@@H](C(=O)Oc2ccccc2C(C)C)C1(C)C,x,n[13.5 µM],x,x,n,n[7.66 µM]
CCc1ccc(-n2nc3ccc(NC(=O)c4cc5ccccc5o4)cc3n2)cc1,x,x,x,n,x,x
CCN(C(=O)Cn1c(=O)n(CC2CCC(C(=O)NC)CC2)c(=O)c2sccc21)c1ccccc1 (stereo not given),n,x,x,x,x,x
CC1(C)C(=O)C(c2ccccc2)=C2CN3C(=O)N(CCc4ccccc4)C(=O)C3(Cc3ccc(C(F)(F)F)cc3)C=C21 (stereo not given),x,n,x,x,n,n
Cc1ccc([N+](=O)[O-])c(OCCN2CCCCCC2)c1,u,15µM,n,x,n,n
O=C(/C=C/c1ccc(Cl)cc1)Nc1nccs1,x,n,x,x,x,n
Cc1ccc(C(=O)CSc2nnnn2C(C)C)c(C)c1,n,28µM,n,n,n,n
SMILES,Lamin A splicing,ALDH1A1 block,PNC assembly inh,IMPase cell inh,HPGD block,Luc counter
CCOC(=O)N/N=C1/C[C@@H](O)[C@@H](O)[C@@H]2[C@@H]3C(=O)N(c4cccc(Oc5ccccc5)c4)C(=O)[C@H]3CC[C@H]12,x,n[13.5 µM],x,x,x,x
c1ccc2oc(SCc3cn4ccccc4n3)nc2c1,n,3.16µM,n,n,n,n
COc1ccc(C(c2c(C)[nH]n(C(N)=S)c2=O)C(C#N)C#N)cc1 (stereo not given),n,13µM,u,n,32µM,n
O=C(CSc1nccn1-c1ccccc1)c1ccc(Cl)cc1,n,u,-100,n,n,n
Oc1c(C(c2ccccc2Cl)N2CCCC2)ccc2cccnc12 (stereo not given),n,u,x,x,x,n
O=C1CCCN1c1ccc(S(=O)(=O)Oc2ccc(Cl)cc2)cc1[N+](=O)[O-],n,n,n,n,7.9µM,n
CCN(CC)S(=O)(=O)c1ccc(N2CCCC2)c(NC(=O)Cc2ccc(OC)cc2)c1,x,1.1µM,x,x,x,n
CN(CCOc1ccccc1)CC(=O)Nc1ccc([N+](=O)[O-])cc1Cl,x,n,x,x,x,n
CC1(C)C(=O)Nc2ccccc2N1C(=O)COC(=O)C1CCCCC1,n,u,n,n,n,n
O[C@@H]1[C@@H](OCc2ccccc2)OC[C@H](O)[C@@H]1O,x,n[13.5 µM],x,x,n,n[7.66 µM]
CC(C)(C)c1ccc(OCCCC(=O)N2CCOCC2)cc1,n,n,x,x,x,n
Cc1cc(C)cc(NC(=O)CC(C)n2nc(C)cc2C)c1 (stereo not given),n,x,x,x,x,x
O=C1OC(/C(=C\Nc2ccc(F)cc2F)[N+](=O)[O-])c2ccccc21 (stereo not given),x,u,x,x,x,n
CCC(C(=O)Nc1nc(C)c(C(=O)OC)s1)c1ccccc1 (stereo not given),n,n,x,x,x,n
O=C(COc1cccc2c1CCN(Cc1ccccc1)C2=O)NCc1ccco1,n,20µM,u,n,n,n
Cc1ccccc1CN1CCNC(=O)C1CC(=O)O (stereo not given),n,u,-84,n,n,n
CCOC(=O)c1c(NC(=O)Cn2cnc([N+](=O)[O-])n2)sc2c1CCC(C)C2 (stereo not given),n[0.0737 µM],n,n,n,n,n
Cc1nnc2c3ccccc3c(-c3ccc(O)cc3)nn12,n,n,n,n,n,n
Cc1nc2sc3c(c2c(=O)o1)CCC3,n,25µM,n,n,20µM,n
COc1ccccc1-n1c(SCC(=O)NC2CCCC2)nc2cccnc21,n,n,n,n,14µM,n
CCCCCCCCCCCCC/C=C/[C@@H](O)[C@H](CO)NC(=O)CCCCCCCCCCCCCCC,x,n,x,x,n,n
COCCNC(=O)c1ccc(CS(=O)(=O)c2ccc(C)cc2)o1,n,n,n,n,n,n
CC(C(=O)O)N1C(=O)C2C3CC(C2C1=O)C1C(c2ccccc2)c2sc(=O)[nH]c2SC31 (stereo not given),n,u,n,x,n,n
O=C(c1cc(C(F)(F)F)cc(C(F)(F)F)c1)N1CCC[C@@]2(CCN(Cc3ccccc3)C2)C1,x,n,x,x,n,n
S=C(NCc1ccccc1)NNc1nc2ccccc2[nH]1,n,1.3µM,x,x,x,n
SMILES,Lamin A splicing,ALDH1A1 block,PNC assembly inh,IMPase cell inh,HPGD block,Luc counter
CCOC(=O)CSc1nnc(CSc2nc3sc4c(c3c(=O)[nH]2)CCC4)n1-c1ccccc1,n,n,n,n,8.9µM,n
NC(=S)NCCCC(N)C(=O)O (stereo not given),n,2.5µM,x,x,n,n
Cc1ccc(-n2ncc3c(NCCC4=CCCCC4)ncnc32)cc1C,n,x,x,x,x,x
CC(=O)c1ccc(NC(=S)NC(=O)c2c(Cl)c(C)nn2C)cc1,n,u,-109,x,n,n
COC(=O)[C@@H]1CCCN1C(=O)CCc1nnc(CCc2c[nH]c3ccccc23)o1,x,n,x,x,x,n
COc1ccc(CC(=O)Nc2cc(C)on2)cc1OC,n,n,u,n,n,n
Cc1ccc(N2C(=O)[C@@H]3[C@H](C2=O)[C@H]2C=CC=NN2[C@@H]3C(=O)Nc2ccc(Cl)cc2)cc1,n,7.9µM,n,n,35µM,n

# Screening results deposited in PubChem BioAssay by National Center for Advancing Translational Sciences (NCATS).
